Bioassay records from PubChem.
GPR151 ag = human GPR151 activation. Q8TDV0. activation, % at 11.2 µM. PathHunter beta-arrestin GPR151 cells, luminescence. AID 1508602. hit rate 1% among 650,000; in the data active means activation above about 4.9%;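 further: 0% = median of compound wells and 100% = cells with positive control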
FBW7 act = human FBW7 E3 ligase activation, primary screen. normalized activity (activation), % at 26.1 µM. AID 1259310. Q969H0. hit rate 0.13% among 650,000. AlphaScreen FBW7–phospho-cyclin E peptide binding, activator screen; in the data active means normalized activity above about 1.9%;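 further: purified mutant Fbw7 with reduced substrate affinity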
Target sequence (Q969H0 whole entry, looked up): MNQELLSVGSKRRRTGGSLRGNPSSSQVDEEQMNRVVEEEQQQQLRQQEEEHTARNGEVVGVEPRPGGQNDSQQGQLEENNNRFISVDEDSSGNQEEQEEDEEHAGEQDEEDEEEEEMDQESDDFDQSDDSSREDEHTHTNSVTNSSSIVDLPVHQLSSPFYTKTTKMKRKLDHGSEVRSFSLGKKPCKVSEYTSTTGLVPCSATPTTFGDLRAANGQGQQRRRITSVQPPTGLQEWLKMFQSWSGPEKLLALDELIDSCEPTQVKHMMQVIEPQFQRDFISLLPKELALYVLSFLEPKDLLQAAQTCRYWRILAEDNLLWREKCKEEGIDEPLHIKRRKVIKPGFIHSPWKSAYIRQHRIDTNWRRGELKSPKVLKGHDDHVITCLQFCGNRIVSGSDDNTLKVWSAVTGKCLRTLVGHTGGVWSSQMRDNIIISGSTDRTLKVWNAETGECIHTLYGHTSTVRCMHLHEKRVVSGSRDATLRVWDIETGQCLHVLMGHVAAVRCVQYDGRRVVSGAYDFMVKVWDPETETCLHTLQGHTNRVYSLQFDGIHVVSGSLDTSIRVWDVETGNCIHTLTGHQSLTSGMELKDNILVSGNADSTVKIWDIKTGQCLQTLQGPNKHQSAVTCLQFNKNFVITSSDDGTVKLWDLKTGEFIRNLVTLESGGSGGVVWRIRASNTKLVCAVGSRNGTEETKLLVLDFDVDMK
MITF primary = human MITF inhibition, primary screen; AlphaScreen MITF homodimerization, bead proximity signal; hit rate 0.91% among 650,000; inhibition, % at 2.6 µM; AID 1259374; in the data active means inhibition above about 50%;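 further: 0% = vehicle wells with protein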
TEAD-YAP inh = TEAD-YAP interaction inhibition. HEK-TIYL cells, TEAD-Gal4/YAP UAS-luciferase luminescence. inhibition, % at 9.12 µM. hit rate 1.4% among 640,000. AID 1259422; in the data active means inhibition above about 32%;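 further: 0% = median of test compound wells and 100% = reference inhibitor wells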
GPR151 confirm = human GPR151 activation, confirmation screen; 6,700 tested, under 10 active; activation, % at 11.2 µM; shares compounds with GPR151 ag; GPR151 PathHunter beta-arrestin cells, luminescence, 90 min; % of EA-reagent control over plate median;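 active means mean percent activation across replicates above the confirmation screen cutoff of 4.91%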
GPR119 ag = activates human GPR119 in a GPR151 counter-screen; GPR119 PathHunter beta-arrestin cells, luminescence, 90 min; 0 = compound-well median, 100 = enzyme-acceptor control; shares compounds with GPR151 ag; hit rate 0.3% among 6,700; activation, % at 11.2 µM; AID 1508611;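 active means mean percent activation in the counterscreen above 29.09%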;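 further: counterscreen on off-target GPR119 to flag nonselective hits from the GPR151 activator screen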
An asterisk follows results filed as active; . = no result given. Rows were chosen to be rich in hits. Some 3.4% of all compounds tested hit in one or more screens of this group.

SMILES	GPR151 ag	FBW7 act	MITF primary	TEAD-YAP inh	GPR151 confirm	GPR119 ag
CSCCC(NC(=O)c1ccc(Cl)c([N+](=O)[O-])c1)C(=O)O (configuration not stated)	5.3*	-0.3	-0.1	5.4	2.3	12.3
CCN(CC(=O)NC1CCCCCC1)S(=O)(=O)c1ccc(C)cc1	5.4*	0.1	-0.5	-5.8	2.4	1.9
COCCNC(=O)CN1C(=O)COc2ccc(Cl)cc21	7.8*	-0.1	4.9	-0.7	-0.2	3.6
O=C(CN1CCN(C(=O)c2ccccc2)CC1)Nc1ccc(Br)cn1	5.6*	0.2	13.2	-3.1	-0.1	-2.1
COc1ccc(-c2cc(C(=O)OCC(=O)NC(N)=O)c3ccccc3n2)cc1	-0.4	0.2	-9.3	-14.8	.	.
CCCOC(=O)C1=C(C)N(C)C(=O)NC1c1ccccc1Cl (configuration not stated)	0.9	-0.1	-5.7	-0.4	.	.
COC(=O)c1ccc(OCC(O)CN2CCN(c3ccccc3OC)CC2)cc1 (configuration not stated)	10.7*	0.1	-7.9	19.7	0.3	1.7
O=C(COc1ccccc1)Nc1cccc(Br)c1	-0.6	0.1	1.8	-19.6	.	.
COc1ccccc1CN1CCC(C)CC1	0.4	-0.1	-3.5	-7.0	.	.
Cc1cc(C)nc(SCC(=O)N2CCCCC2)n1	7.5*	0.1	13.1	-1.8	0.1	15.4
CCOC(=O)c1sc(NC(=O)CCN2C(=O)c3ccccc3C2=O)c(C#N)c1C	1.6	0.1	0.6	0.6	.	.
Cc1ccccc1OCC(=O)Nc1ccc(Cl)c(-c2nc3ccccc3s2)c1	6.4*	-0.1	-7.1	-2.6	0.6	19.9
COC(=O)c1cc([N+](=O)[O-])c(C(=O)OC)cc1Oc1ccc(Cl)cc1	6.4*	-0.4	5.0	-14.7	-0.4	-9.5
O=C(Nc1ccc2oc(-c3cccc(Cl)c3Cl)nc2c1)c1cccc2ccccc12	-1.2	0.4	1.2	1.1	.	.
CCCS(=O)(=O)N1CCN(Cc2nc(C(C)(C)C)cs2)CC1	8.8*	0.2	-2.3	-1.3	0.6	3.8
Clc1cc2c(cc1-c1nc(-c3ccccc3)c(-c3ccccc3)[nH]1)OCO2	6.6*	0.1	46.7	-1.0	2.5	19.7
Cc1cccc(C(=O)Nc2cccc(-c3nc4ccccc4s3)c2)c1	0.2	-0.1	-7.0	-0.2	.	.
C=C(C)C1CCC2(C)OC(=O)N(Cc3ccccc3)C12C (configuration not stated)	0.7	0.1	11.0	11.6	.	.
CN(C)c1cccc(Nc2nc(N)c3ncn(-c4ccsc4)c3n2)c1	-1.4	0.2	8.5	9.9	.	.
CCOc1ccc(-n2c(SCC(=O)Nc3ccc(CC)cc3)nc3n[nH]c(C)c3c2=N)cc1	5.3*	-0.2	4.2	12.9	2.1	8.7
CCOc1ccc(CCNC(=O)c2cn(-c3ccc(OC)cc3)c(=O)c3ccccc23)cc1	7.0*	-0.1	-49.4	10.8	-0.2	-6.1
O=C(Cc1nc2scc(-c3ccccc3)c2c(=O)[nH]1)N1CCCC1	-0.1	-0.1	6.4	-2.4	.	.
COc1ccc(OC)c(C(=O)c2oc3ccc(Cl)cc3c2N)c1	6.3*	-0.3	-5.4	50.4*	-1.1	0.1
Cc1ccc2nc(N3CCC(C(=O)NCc4ccco4)CC3)nc(C)c2c1	3.4	-0.1	0.3	-29.8	.	.
CC1=NN(c2ccc(Br)cc2)C(=O)/C1=C/c1ccc(C)s1	7.5*	0.0	-2.2	2.9	1.3	1.9
SMILES	GPR151 ag	FBW7 act	MITF primary	TEAD-YAP inh	GPR151 confirm	GPR119 ag
CC(=O)Nc1ccc(NS(=O)(=O)c2cc(C(C)(C)C)cc(C)c2C)cc1	6.4*	-0.1	-4.3	4.3	0.2	6.3
Cc1csc2n1c(C(=O)c1ccccc1)c(C)[n+]2-c1ccccc1	0.2	-0.1	2.8	12.7	.	.
CC(=O)c1ccc(F)c(-c2cc(C)cc3c2OC(CNC(=O)CC2NC(=O)NC2=O)C3)c1 (configuration not stated)	-0.6	0.0	3.2	-16.1	.	.
Cc1ccc2c(c1)C(=C(C#N)C#N)C=C(c1cccs1)O2	5.3*	-0.1	1.0	-8.7	0.2	9.8
CC(C)n1c2ccccc2c2n[nH]c(=S)nc21	6.7*	0.0	-14.2	-3.8	0.3	-0.8
CC1CCCC(N2CCN(c3ccc([N+](=O)[O-])cc3)CC2)C1 (configuration not stated)	1.0	0.2	19.9	-10.4	.	.
COc1cc(C(=O)Nc2nnc(Cc3ccc(Cl)cc3)s2)c([N+](=O)[O-])cc1OC	6.1*	-0.3	-1.5	11.7	1.5	-3.0
CCOC(=O)c1c(-c2ccccc2)oc2ccc(NS(=O)(=O)c3ccccc3)cc12	-0.5	-0.1	-4.7	0.3	.	.
CCCCCCOc1ccc(/C=N/n2cnnc2)cc1	6.8*	-0.1	5.6	9.3	0.4	-2.9
O=c1oc2cc(OCc3ccc(F)cc3Cl)c(Cl)cc2c2c1CCCC2	-0.2	0.1	10.7	-7.2	.	.
COc1cc(/C=C2/C(=O)Nc3ccccc32)cc(OC)c1O	1.1	0.1	0.9	-10.9	.	.
COc1ccc(C)cc1N(CC(=O)NCCC(C)C)C(=O)c1snc(C(N)=O)c1N	11.5*	-0.1	-23.2	-2.0	1.1	5.2
O=C(CSc1ccc(Cl)cc1)Nc1ccc(S(=O)(=O)N2CCCC2)cc1	-0.3	0.1	16.8	19.6	.	.
Cc1c(C)n2c3c(=O)n(Cc4ccc(F)cc4)c(=O)n(C)c3nc2n1-c1ccccc1	0.3	0.0	-7.7	-3.4	.	.
CCC(C)NC(=O)CCNS(=O)(=O)c1ccc2nc(-c3ccccc3)[nH]c2c1 (configuration not stated)	7.0*	-0.2	5.6	-0.9	1.0	-0.6
Cc1ccc(C(=O)Nc2ccc(NC(=O)c3ccccc3N)cc2)cc1	5.3*	1.2	-0.9	-8.0	1.4	12.2
CCOCCCNC(=S)N1CCN(c2nc(-c3ccc(F)cc3)cs2)CC1	5.8*	0.1	7.4	32.8*	1.3	20.5
Cc1ccc(NC(=O)c2ccccn2)cc1F	-10.0	0.1	-3.8	-34.1	.	.
COc1ccc(NC(=O)c2ccc(N(Cc3ccccc3)S(C)(=O)=O)cc2)cc1	1.7	0.1	-11.4	2.5	.	.
CCC(=O)C1=C(c2ccc(C(C)(C)C)cc2)N(C(=O)CC)n2cnnc2S1	6.4*	-0.1	7.0	66.8*	0.9	-3.1
CCCC(=O)Nc1ccc(C(=O)N2CCN(c3cccc(Cl)c3)CC2)cc1	6.3*	0.3	11.8	-7.8	-0.6	5.8
